Here are results for 36 molecules from PubChem BioAssay (EPA / NIEHS).

Structures are written as SMILES. Active and inactive are the calls of the source. Rule for the calls: active = hit-call score of the fitted dose curve at least 0.9, where 1 is the maximum; inactive = score below 0.9.

Read-out in one test: Interleukin-8 (IL8), CXCL8 (gene 3576)
Briefly: BSK_hDFCGF_IL8: BioMAP Diversity Plus: hDFCGF Assay for Interleukin-8 (IL8) Biomarker Activity (AID 2283058). Conditions: primary human foreskin fibroblasts; actives raise or lower the signal. Put shortly: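 Fibroblast monolayers (human foreskin, hDFCGF) received test chemical for 24 h before ELISA detection of IL-8; either increases or decreases relative to DMSO count as activity.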
`CN(C)C(=O)Nc1cccc(C(F)(F)F)c1`: the outcome was inactive. For the molecule `COP(=O)(NC(C)=O)SC` (stereo not drawn), the result was inactive. Turning to `CN(C)NC(=O)CCC(=O)O`, the outcome was inactive. Regarding `C[Si](Cn1cncn1)(c1ccc(F)cc1)c1ccc(F)cc1`, the result was inactive. Consider `CCCOCC(=Nc1ccc(Cl)cc1C(F)(F)F)n1ccnc1`, for which the AC50 is 38.3 µM (active). For `CC1=NNC(=O)N(/N=C/c2cccnc2)C1`, the result was inactive. `C#CCC1=C(C)C(OC(=O)C2C(C=C(C)C)C2(C)C)CC1=O` (stereo not drawn): the AC50 is 37.8 µM (active).

In the case of `COP(=O)(OC)SCn1c(=O)oc2cc(Cl)cnc21`, the AC50 was 30.8 µM (active). In the case of `CCOP(=S)(Oc1cnc(C(C)(C)C)nc1)OC(C)C` (stereo not drawn), the result was inactive. As for `CNC(=O)ON=C(SC)C(=O)N(C)C`, the outcome was inactive. `CCOP(=S)(OCC)SCCSCC`: the result was inactive. On the same count and under the same terms, as for `CNc1cnn(-c2cccc(C(F)(F)F)c2)c(=O)c1Cl`, the entry is “inactive”; as for `CC1(C(=O)Nc2ccc(O)c(Cl)c2Cl)CCCCC1`, “inactive”. Same read-out and setting: next, `CN1COCN(Cc2cnc(Cl)s2)C1=N[N+](=O)[O-]`: “inactive”; `CCCCSP(=O)(SCCCC)SCCCC`: “inactive”.

`CC(C1CC1)C(O)(Cn1cncn1)c1ccc(Cl)cc1` (stereo not drawn): the outcome was inactive.

For the molecule `CC[C@H](C)[C@H]1O[C@]2(C=C[C@@H]1C)C[C@@H]1C[C@@H](C/C=C(\C)[C@@H](O[C@H]3C[C@H](OC)[C@@H](O[C@H]4C[C@H](OC)[C@@H](NC)[C@H](C)O4)[C@H](C)O3)[C@@H](C)/C=C/C=C3\CO[C@@H]4[C@H](O)C(C)=C[C@@H](C(=O)O1)[C@]34O)O2`, the AC50 is 6.99 µM (active).

For the molecule `CC(C)=CC1C(C(=O)OCN2C(=O)C3=C(CCCC3)C2=O)C1(C)C` (stereo not drawn), the result was inactive. As to `CC(Oc1cccc(Cl)c1)C(=O)O` (stereo not drawn), the result was inactive. In the case of `CCc1cccc(C)c1N(C(=O)CCl)C(C)COC` (stereo not drawn), the outcome was inactive. Still for that read-out and setting: next, `Cc1nn(-c2cc(NS(C)(=O)=O)c(Cl)cc2Cl)c(=O)n1C(F)F`: “inactive”.

Turning to `N#CSCSC#N`, the concentration at half-maximal activity (AC50) was 3.03 µM (active). With `Cc1ccn2nc(S(=O)(=O)Nc3c(F)cccc3F)nc2n1`, the outcome was inactive. In the case of `C[N+]1(C)CCCCC1`, the result was inactive. For the molecule `CCCOc1nn(C(=O)NS(=O)(=O)c2ccccc2C(=O)OC)c(=O)n1C`, the result was inactive. Same read-out and setting: next, `Nc1nc(N)nc(NC2CC2)n1`: “inactive”. As to `Nc1c(Cl)cc([N+](=O)[O-])cc1Cl`, the outcome was inactive. For `CCc1cccc(CC)c1N(COC)C(=O)CCl`, the result was inactive.

As for `CCCSP(=O)(OCC)Oc1ccc(Br)cc1Cl` (stereo not drawn), the outcome was inactive. As to `S=C1NCCN1`, the outcome was inactive. For `CCOP(=S)(OCC)Oc1ccc([N+](=O)[O-])cc1`, the result was inactive.

Regarding `CCC(=O)Nc1ccc(Cl)c(Cl)c1`, the result was inactive. Take `CCCCOC(=O)c1ccccc1C(=O)O`: the result was inactive. Still for that read-out and setting: as for `C#CC(C)(C)NC(=O)c1cc(Cl)cc(Cl)c1`, the entry is “inactive”; as for `COc1cc(OC)nc(Sc2cccc(Cl)c2C(=O)O)n1`, “inactive”.

Read-out in another test: not listed separately
Briefly: BSK_hDFCGF_Proliferation: Cell Proliferation Assessment in the BioMAP Diversity Plus: hDFCGF Assay (AID 2283059).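 Note: curves fitted for both rise and fall of signal versus DMSO baseline.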 To be noted: primary human foreskin fibroblasts. Put shortly: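 This proliferation readout used SRB total-protein staining of human foreskin fibroblasts […], normalized to DMSO with bidirectional curve fitting.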
Take `COP(=O)(NC(C)=O)SC` (stereo not drawn): the outcome was inactive. Take `CN(C)NC(=O)CCC(=O)O`: the outcome was inactive. With `CCCOCC(=Nc1ccc(Cl)cc1C(F)(F)F)n1ccnc1`, the AC50 was 21.2 µM (active). Consider `COP(=O)(OC)C(O)C(Cl)(Cl)Cl` (stereo not drawn), for which the outcome was inactive.

With `COP(=O)(OC)SCn1c(=O)oc2cc(Cl)cnc21`, the AC50 was 10.1 µM (active).

With `CNC(=O)ON=C(SC)C(=O)N(C)C`, the outcome was inactive.

For the molecule `CCOP(=S)(OCC)SCCSCC`, the result was inactive. With `CC1(C(=O)Nc2ccc(O)c(Cl)c2Cl)CCCCC1`, the result was inactive. On to `CCCCSP(=O)(SCCCC)SCCCC`, for which the AC50 is 30.6 µM (active). As to `CC(C1CC1)C(O)(Cn1cncn1)c1ccc(Cl)cc1` (stereo not drawn), the AC50 is 29.9 µM (active). The same measure, in the same setting: as for `CC[C@H](C)[C@H]1O[C@]2(C=C[C@@H]1C)C[C@@H]1C[C@@H](C/C=C(\C)[C@@H](O[C@H]3C[C@H](OC)[C@@H](O[C@H]4C[C@H](OC)[C@@H](NC)[C@H](C)O4)[C@H](C)O3)[C@@H](C)/C=C/C=C3\CO[C@@H]4[C@H](O)C(C)=C[C@@H](C(=O)O1)[C@]34O)O2`, the figure is 1.43 µM (active); as for `CCc1cccc(C)c1N(C(=O)CCl)C(C)COC` (stereo not drawn), 16.1 µM (active). Turning to `Cc1nn(-c2cc(NS(C)(=O)=O)c(Cl)cc2Cl)c(=O)n1C(F)F`, the result was inactive. On the same count and under the same terms, next, `Cc1ccn2nc(S(=O)(=O)Nc3c(F)cccc3F)nc2n1`: “inactive”.

With `C[N+]1(C)CCCCC1`, the outcome was inactive. Consider `CCCSP(=O)(OCC)Oc1ccc(Br)cc1Cl` (stereo not drawn), for which the AC50 was 31.7 µM (active). As to `CCC(=O)Nc1ccc(Cl)c(Cl)c1`, the outcome was inactive. In the case of `C#CC(C)(C)NC(=O)c1cc(Cl)cc(Cl)c1`, the outcome was inactive.
